From the supplement of paper PMC7411054 come the findings set out here.

Common to all, as to details: treatment time: 24 h
The subject of experiment [1] is A549-ACTB-RAB5A. The experiment is described as follows: lowest phenotypically active concentration; higher = less potent. The procedure, abridged: (§1)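 Fifteen reporter lines derived from A549, HepG2 and WPMY1 cells by gene editing, carrying BFP for segmentation plus GFP and RFP/FusionRed markers, were exposed to 0.3, 1, 3 or 9 µM for 24 h in four wells each and imaged live. Live-cell features from each well were normalised to solvent control wells. A well set counted as deviating when ≥3 of 4 wells lay beyond the 95th percentile of control Euclidean distances, and as reproducible when the median replicate Pearson correlation exceeded the 95th percentile of non-replicates. Phenotypic activity was assigned only when both criteria were met.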

Experiment [2] relates to A549-CANX-COX4. The experiment is described as above. The procedure, abridged:
as §1

The subject of experiment [3] is A549-GM130-SQSTM1. Described as above. The procedure, abridged: as §1
Experiment [4] concerns A549-TP53BP1-CLTA. The experiment is described as above. The procedure, abridged: as §1
Experiment [5] relates to A549-TUBA1B-RELA. The experiment is described as above. The procedure, abridged: as §1
Experiment [6] concerns A549-ACTB-RAB5A. Nature of the experiment: phenotypically active (imaging signature differs from DMSO and reproducible) at any of 0.3-9 uM (binary (1 = active, 0 = inactive)); higher = active. The procedure, abridged:
as §1

The test system of experiment [7] is A549-CANX-COX4. The description is as above. The procedure, abridged:
as §1

For experiment [8], the system named is A549-GM130-SQSTM1. The experiment is described as above. The procedure, abridged:
as §1

Experiment [9] deals with A549-TP53BP1-CLTA. Described as above. The procedure, abridged:
as §1

Experiment [10] has as its system A549-TUBA1B-RELA. Described as above. The procedure, abridged: as §1
The subject of a further experiment is HepG2-ACTB-RAB5A. The description is as above. The procedure, abridged:
as §1

The next experiment relates to HepG2-CANX-COX4. The experiment is described as above. The procedure, abridged: as §1
Another experiment relates to HepG2-GM130-SQSTM1. The description is as above. The procedure, abridged: as §1
In another experiment the test system is HepG2-TP53BP1-CLTA. Described as above. The procedure, abridged:
as §1

In the next experiment the test system is HepG2-TUBA1B-RELA. Described as above. The procedure, abridged: as §1
The next experiment has as its system WPMY1-ACTB-RAB5A. The experiment is described as above. The procedure, abridged:
as §1

The subject of the next experiment is WPMY1-CANX-COX4. Described as above. The procedure, abridged: as §1
Another experiment deals with WPMY1-GM130-SQSTM1. Described as above. The procedure, abridged:
as §1

For another experiment, the system named is WPMY1-TP53BP1-CLTA. The experiment is described as above. The procedure, abridged: as §1
For the next experiment, the system named is WPMY1-TUBA1B-RELA. The description is as above. The procedure, abridged: as §1

Bounds are passed on as bounds.

Regarding `CC(=O)O[C@@]12CO[C@@H]1C[C@H](O)[C@@]1(C)C(=O)[C@H](O)C3=C(C)[C@@H](OC(=O)[C@H](O)[C@@H](NC(=O)OC(C)(C)C)c4ccccc4)C[C@](O)([C@@H](OC(=O)c4ccccc4)[C@H]21)C3(C)C` [Docetaxel], the “lowest phenotypically active concentration” value in the experiment on A549-ACTB-RAB5A [1], in the experiment on A549-CANX-COX4 [2], in the experiment on A549-GM130-SQSTM1 [3], in the experiment on A549-TP53BP1-CLTA [4] and in the experiment with A549-TUBA1B-RELA [5] was no more than 0.3 µM in each case. Moreover, the phenotypically active with A549-ACTB-RAB5A [6], in the experiment with A549-CANX-COX4 [7], in the experiment on A549-GM130-SQSTM1 [8], with A549-TP53BP1-CLTA [9], in the experiment with A549-TUBA1B-RELA [10] and in the experiment with HepG2-ACTB-RAB5A was 1 (active) each time. The phenotypically active with HepG2-CANX-COX4, in the experiment on HepG2-GM130-SQSTM1, with HepG2-TP53BP1-CLTA, with HepG2-TUBA1B-RELA, with WPMY1-ACTB-RAB5A and in the experiment on WPMY1-CANX-COX4 was 1 (active) in each case. For the same compound, the phenotypically active in the experiment with WPMY1-GM130-SQSTM1, with WPMY1-TP53BP1-CLTA and in the experiment with WPMY1-TUBA1B-RELA was 1 (active) in each case.
Regarding `COc1cc2c(Nc3ccc(Br)cc3F)ncnc2cc1OCC1CCN(C)CC1` [vandetanib], the “lowest phenotypically active concentration” value with A549-ACTB-RAB5A [1] stood at 1 µM; with A549-CANX-COX4 [2] it was 3 µM; with A549-GM130-SQSTM1 [3] it was 1 µM; in the experiment on A549-TP53BP1-CLTA [4] it was 3 µM; in the experiment on A549-TUBA1B-RELA [5] it was 1 µM. In addition, the phenotypically active with A549-ACTB-RAB5A [6], in the experiment with A549-CANX-COX4 [7], in the experiment on A549-GM130-SQSTM1 [8], with A549-TP53BP1-CLTA [9], in the experiment with A549-TUBA1B-RELA [10] and in the experiment on HepG2-ACTB-RAB5A was 1 (active) each time. For the same compound, the phenotypically active in the experiment on HepG2-CANX-COX4, in the experiment on HepG2-GM130-SQSTM1, in the experiment with HepG2-TP53BP1-CLTA, in the experiment with HepG2-TUBA1B-RELA, with WPMY1-ACTB-RAB5A and in the experiment on WPMY1-CANX-COX4 was 1 (active) each time. Moreover, the phenotypically active in the experiment with WPMY1-GM130-SQSTM1, with WPMY1-TP53BP1-CLTA and in the experiment with WPMY1-TUBA1B-RELA was 1 (active) throughout.
With `O=C1NCCN1CCN1CCC(c2cn(-c3ccc(F)cc3)c3ccc(Cl)cc23)CC1` [sertindole], the “lowest phenotypically active concentration” value was determined as 3 µM in the experiment on A549-ACTB-RAB5A [1]; 3 µM in the experiment with A549-CANX-COX4 [2]; 3 µM in the experiment on A549-GM130-SQSTM1 [3]; 9 µM in the experiment with A549-TP53BP1-CLTA [4]; 3 µM with A549-TUBA1B-RELA [5]. The phenotypically active with A549-ACTB-RAB5A [6], in the experiment on A549-CANX-COX4 [7], with A549-GM130-SQSTM1 [8], in the experiment with A549-TP53BP1-CLTA [9], with A549-TUBA1B-RELA [10] and in the experiment on HepG2-ACTB-RAB5A was 1 (active) throughout. In addition, the phenotypically active in the experiment on HepG2-CANX-COX4, in the experiment on HepG2-GM130-SQSTM1, in the experiment with HepG2-TP53BP1-CLTA, with HepG2-TUBA1B-RELA, in the experiment on WPMY1-ACTB-RAB5A and in the experiment on WPMY1-CANX-COX4 was 1 (active) each time. Moreover, the phenotypically active in the experiment on WPMY1-GM130-SQSTM1, in the experiment with WPMY1-TP53BP1-CLTA and with WPMY1-TUBA1B-RELA was 1 (active) each time.
Consider `CCOC(=O)CCNc1cc(N2CCc3ccccc3CC2)nc(-c2ccccn2)n1`, for which the “lowest phenotypically active concentration” value with A549-ACTB-RAB5A [1] amounted to 3 µM; in the experiment on A549-CANX-COX4 [2], 9 µM; in the experiment with A549-GM130-SQSTM1 [3] it was 9 µM; in the experiment on A549-TP53BP1-CLTA [4], 3 µM; with A549-TUBA1B-RELA [5] it was 3 µM. Besides, the phenotypically active with A549-ACTB-RAB5A [6], with A549-CANX-COX4 [7], in the experiment with A549-GM130-SQSTM1 [8], in the experiment with A549-TP53BP1-CLTA [9], in the experiment on A549-TUBA1B-RELA [10] and with HepG2-ACTB-RAB5A was 1 (active) throughout. Further, the phenotypically active in the experiment with HepG2-CANX-COX4, in the experiment on HepG2-GM130-SQSTM1, in the experiment with HepG2-TP53BP1-CLTA, in the experiment with HepG2-TUBA1B-RELA, with WPMY1-ACTB-RAB5A and in the experiment on WPMY1-CANX-COX4 was 1 (active) in each case. The phenotypically active in the experiment on WPMY1-GM130-SQSTM1, in the experiment on WPMY1-TP53BP1-CLTA and with WPMY1-TUBA1B-RELA was 1 (active) each time.
As to `O=C(NCCCNc1nc(Nc2cccc(NC(=O)N3CCCC3)c2)ncc1I)c1cccs1`, the “lowest phenotypically active concentration” value in the experiment with A549-ACTB-RAB5A [1] worked out at 1 µM; in the experiment with A549-CANX-COX4 [2], 3 µM; in the experiment with A549-GM130-SQSTM1 [3], 3 µM; in the experiment with A549-TP53BP1-CLTA [4] it was 3 µM; in the experiment with A549-TUBA1B-RELA [5], 3 µM. The phenotypically active with A549-ACTB-RAB5A [6], in the experiment on A549-CANX-COX4 [7], with A549-GM130-SQSTM1 [8], in the experiment with A549-TP53BP1-CLTA [9], with A549-TUBA1B-RELA [10] and in the experiment with HepG2-ACTB-RAB5A was 1 (active) throughout. The phenotypically active in the experiment on HepG2-CANX-COX4, in the experiment on HepG2-GM130-SQSTM1, with HepG2-TP53BP1-CLTA, with HepG2-TUBA1B-RELA, with WPMY1-ACTB-RAB5A and with WPMY1-CANX-COX4 was 1 (active) each time. Also, the phenotypically active in the experiment with WPMY1-GM130-SQSTM1, with WPMY1-TP53BP1-CLTA and in the experiment on WPMY1-TUBA1B-RELA was 1 (active) each time.
For the compound `O=C(CCCc1ccc(-c2ccccc2F)cc1)Nc1ccc(O)cc1`, the “lowest phenotypically active concentration” value in the experiment with A549-ACTB-RAB5A [1], with A549-CANX-COX4 [2], with A549-GM130-SQSTM1 [3], in the experiment with A549-TP53BP1-CLTA [4] and in the experiment with A549-TUBA1B-RELA [5] was 1 µM each time. Further, the phenotypically active in the experiment with A549-ACTB-RAB5A [6], in the experiment on A549-CANX-COX4 [7], in the experiment with A549-GM130-SQSTM1 [8], with A549-TP53BP1-CLTA [9], in the experiment with A549-TUBA1B-RELA [10] and in the experiment on HepG2-ACTB-RAB5A was 1 (active) in each case. Also, the phenotypically active with HepG2-CANX-COX4, in the experiment with HepG2-GM130-SQSTM1, in the experiment with HepG2-TP53BP1-CLTA, in the experiment with HepG2-TUBA1B-RELA, in the experiment on WPMY1-ACTB-RAB5A and in the experiment on WPMY1-CANX-COX4 was 1 (active) each time. In addition, the phenotypically active in the experiment with WPMY1-GM130-SQSTM1, with WPMY1-TP53BP1-CLTA and with WPMY1-TUBA1B-RELA was 1 (active) in each case.
With `COc1ccc(S(=O)(=O)Nc2cccnc2Nc2ccc(O)cc2)cc1`, the “lowest phenotypically active concentration” value stood at 1 µM with A549-ACTB-RAB5A [1]; 1 µM in the experiment on A549-CANX-COX4 [2]; 1 µM with A549-GM130-SQSTM1 [3]; 1 µM in the experiment on A549-TP53BP1-CLTA [4]; 3 µM with A549-TUBA1B-RELA [5]. Moreover, the phenotypically active with A549-ACTB-RAB5A [6], in the experiment with A549-CANX-COX4 [7], with A549-GM130-SQSTM1 [8], with A549-TP53BP1-CLTA [9], in the experiment on A549-TUBA1B-RELA [10] and in the experiment on HepG2-ACTB-RAB5A was 1 (active) each time. Besides, the phenotypically active in the experiment on HepG2-CANX-COX4, with HepG2-GM130-SQSTM1, in the experiment with HepG2-TP53BP1-CLTA, in the experiment on HepG2-TUBA1B-RELA, in the experiment with WPMY1-ACTB-RAB5A and in the experiment on WPMY1-CANX-COX4 was 1 (active) throughout. Further, the phenotypically active in the experiment on WPMY1-GM130-SQSTM1, with WPMY1-TP53BP1-CLTA and with WPMY1-TUBA1B-RELA was 1 (active) each time.
